SMILES strings stand for the structures. Records with an inconclusive call do not appear. Where a call stands in place of a potency, no number is given. A structure can be active in one record and inactive in another. Activity calls are given as the source filed them. Calls follow the shape of the dose curve; as a rule, active = well fitted activation curve with a large enough effect in the repeat runs; inconclusive = weak or mixed curves; inactive = no such curve, though single readings can be large or run the other way.
Potency is read from the fitted curve at half-maximal effect.

Nuclear receptor subfamily 1 group I member 2 (Homo sapiens), sequence (O75469 whole entry, looked up): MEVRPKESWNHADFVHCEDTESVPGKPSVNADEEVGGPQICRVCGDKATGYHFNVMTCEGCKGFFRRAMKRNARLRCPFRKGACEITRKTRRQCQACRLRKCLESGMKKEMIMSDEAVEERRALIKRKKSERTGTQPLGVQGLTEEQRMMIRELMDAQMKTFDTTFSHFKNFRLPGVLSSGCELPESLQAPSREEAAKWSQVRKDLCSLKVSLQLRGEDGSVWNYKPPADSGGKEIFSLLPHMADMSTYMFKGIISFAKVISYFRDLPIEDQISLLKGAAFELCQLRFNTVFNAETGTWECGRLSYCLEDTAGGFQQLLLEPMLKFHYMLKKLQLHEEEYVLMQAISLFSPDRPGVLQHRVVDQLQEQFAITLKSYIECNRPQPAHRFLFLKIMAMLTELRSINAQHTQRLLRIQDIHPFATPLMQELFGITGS

The target of the assay is Nuclear receptor subfamily 1 group I member 2 (Homo sapiens) (UniProt O75469). Put plainly: Human pregnane X receptor (PXR) small molecule agonists, qHTS assay (AID 1346982). Also: nearly all actives have a fitted effect of over 35% in size. The note with it: PXR-Luc HepG2, CYP3A4 luciferase reporter, 24 h; series mostly up to 92.4 µM. An excerpt:
National Center for Advancing Translational Sciences [NCATS]
NIH Chemical Genomics Center [NCGC]
U.S. Environmental Protection Agency [EPA]
National Institutes of Environmental Health Sciences [NIEHS]
National Toxicology Program [NTP]
The human pregnane X receptor (hPXR) regulates the expression of several drug metabolizing enzymes and induction of these proteins is a major mechanism for developing drug resistance in cancer. One such key enzyme catalyzing the drug metabolism is cytochrome P450 3A4 (CYP3A4). Changes in CYP3A4 expression affect drug metabolism, thereby reducing the therapeutic efficacy and altering toxicological response to a drug and which finally causes adverse drug interaction. To screen Tox21 libraries for compounds that activate hPXR-mediated CYP3A4 gene expression, PXR-Luc HepG2 cells were used.
PXR-Luc HepG2 cells were dispensed at 2,000 per well in 5uL of assay medium containing 5% charcoal-stripped FBS into white solid bottom 1536-well plates (Corning Life Sciences, Corning, NY) using a Multidrop Combi (Thermo Scientific, Waltham, MA) dispenser. The assay plates were incubated at 37 C and 5% CO2 for 5hr, and then 23nL of compounds dissolved in DMSO and positive control were transferred using a Pintool station (Wako, San Diego, CA). The assay plates were incubated at 37C and 5% CO2 for 24hr. For luciferase read, 4uL of ONE-Glo reagent (Promega Corporation, Madison, WI) was added to each well of the assay plates using Flying Reagent Dispenser (FRD, Aurora Discovery, San Diego, CA) and incubated the assay plates at room temperature for 30min. The luminescence signal was quantified using a ViewLux plate reader (Perkin Elmer, Shelton, CT).
Regarding `Cc1ccc(C(C)C)c(O)c1`, the Potency entry was “inactive”.
As for `CC1(C)OC[C@@H]2O[C@@]3(C(=O)O)OC(C)(C)O[C@H]3[C@@H]2O1`, the Potency entry was “inactive”.
`CCCCCCCCCCCCCCCC(=O)OC(C)C`: the Potency result is “inactive”.
On to `OCc1ccccc1`, for which the Potency result was “inactive”.
With `CCCCCCCCCCO` the entry was “inactive”; with `CC1(C)S[C@@H]2[C@H](NC(=O)COc3ccccc3)C(=O)N2[C@H]1C(=O)O`, “inactive”; with `Brc1ccc(Br)c(Br)c1`, “inactive”.
As to `CC(=O)CCC=C(C)C`, the Potency result was “inactive”.
Turning to `NCCNCCN`, the Potency entry is “inactive”.
With `CCOC(=O)n1ccn(C)c1=S` the entry was “inactive”.
`CC(CCO)CC(C)(C)C` (stereo not given): the Potency result was “inactive”.
With `O=[N+]([O-])c1ccc2nc[nH]c2c1`, the Potency result is “inactive”.
To `CCO[Si](CCC#N)(OCC)OCC` belongs “inactive”; to `CN(C)c1ccc(O)c2c1C[C@H]1C[C@H]3[C@H](N(C)C)C(=O)C(C(N)=O)=C(O)[C@@]3(O)C(=O)C1=C2O`, “inactive”.
`CC(C)CC(=O)CC(C)CC(C)C` (stereo not given): the Potency entry was “inactive”.
To `C=CCc1ccc(OC)c(OC)c1` belongs “inactive”; to `C=C(C)C(=O)OCC(C)C`, 17.5 µM (active) and inactive; to `C=CC(=O)OCCC(=O)O`, “inactive”.
With `O=C(O)c1ccccc1C(=O)O` the entry was “inactive”.
As to `CC(C)=CCl`, the Potency result is “inactive”.
For `CNC(=O)Oc1ccc2c(c1)[C@]1(C)CCN(C)[C@@H]1N2C`, the Potency result was “inactive”.
With `CCOC(=O)c1ccc(N)cc1` the entry was “inactive”.
To `CCNC(=S)NCC` belongs “inactive”.
Take `CCCCCCC=O`: the Potency entry is “inactive”.
Take `CC(=O)OCCOC(C)=O`: the Potency result was “inactive”.
To `COc1ccc(OC)cc1` belongs “inactive”; to `CCc1ccccc1CC`, “inactive”.
As to `CN/C(=C\[N+](=O)[O-])NCCSCc1csc(CN(C)C)n1`, the Potency entry was “inactive”.
Consider `NCCN1CCNCC1`, for which the Potency entry was “inactive”.
With `N#Cc1ccccc1` the entry was “inactive”.
Consider `CNC(=S)N(C)C`, for which the Potency was 61.7 µM (active) and inactive.
For the molecule `c1ccc2c(c1)Cc1ccccc1-2`, the Potency result is “inactive”.
With `CC(C)CC(C)O` (stereo not given), the Potency entry is “inactive”.
For the molecule `CCCCCCO`, the Potency result was “inactive”.
To `CCCCC(C=O)CC` (stereo not given) belongs “inactive”; to `O=C(O)CCCCCCCCC(=O)O`, “inactive”; to `CN(C)CCOC(=O)COc1ccc(Cl)cc1`, “inactive”.
As to `COC(=O)c1cccnc1`, the Potency entry is “inactive”.
Regarding `CCNc1cccc(C)c1`, the Potency result was “inactive”.
On to `C=C(C)[C@H]1CC=C(C)C(=O)C1`, for which the Potency result is “inactive”.

(Values after PubChem BioAssay (Tox21).)
